Test in all cases: yeast three-hybrid, YBZ-1, SC-Leu-His + 0.5 mM 3-AT, 4 days
Holding throughout (conditions): tags: N-Gal4 AD-HA kept; label: inside an RPR1-promoter hybrid RNA with tandem MS2 sites; ssRNA

For assay [1], the target named is PUM1 PUF domain R4-DFV (Homo sapiens, UniProt Q14671 828-1176, N971D;H972F;Q975V). In short, it runs like this:
(§1)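 Repeat regions from input (SC-Leu) and selection (SC-Leu-His + 0.5 mM 3-AT) plates were PCR-amplified and Illumina-sequenced after four days of growth. The cells were strain YBZ-1 with a LexA–MS2 coat fusion and a HIS3 reporter, co-expressing Pumilio-1 PUF domain libraries and matching RNA elements from a centromeric plasmid. The interaction score is the log change in variant frequency from input to selection, taken in log2 with a pseudocount of 1 for absent variants.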

Assay [2] deals with PUM1 PUF domain R4-TRA (Homo sapiens, UniProt Q14671 828-1176, N971T;H972R;Q975A). In short, it runs like this: as §1
PUM1 PUF domain R4-TRA, sequence (Q14671 828-1176 N971T/H972R/Q975A): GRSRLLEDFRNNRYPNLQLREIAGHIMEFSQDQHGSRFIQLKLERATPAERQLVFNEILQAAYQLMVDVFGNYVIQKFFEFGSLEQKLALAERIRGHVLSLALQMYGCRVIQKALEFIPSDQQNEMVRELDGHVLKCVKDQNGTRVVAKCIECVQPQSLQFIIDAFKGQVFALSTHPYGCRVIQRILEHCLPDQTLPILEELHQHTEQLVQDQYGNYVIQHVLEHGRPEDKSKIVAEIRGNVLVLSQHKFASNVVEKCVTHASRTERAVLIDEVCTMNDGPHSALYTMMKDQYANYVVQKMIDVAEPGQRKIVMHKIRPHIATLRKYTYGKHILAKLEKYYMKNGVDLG
Assay [3] deals with PUM1 PUF domain R8-PWV (Homo sapiens, UniProt Q14671 828-1176, N1122P;Y1123W;Q1126V). In a few lines: as §1
PUM1 PUF domain R8-PWV, sequence (Q14671 828-1176 N1122P/Y1123W/Q1126V): as the sequence (Q14671 828-1176 N971T/H972R/Q975A) above, with T144N, R145H, A148Q, N295P, Y296W, Q299V counted along it
The target of assay [4] is T1, PUM1 PUF domain R6-GFM (Homo sapiens, UniProt Q14671 828-1176, N1043G;Y1044F;Q1047M).
T1 sequence: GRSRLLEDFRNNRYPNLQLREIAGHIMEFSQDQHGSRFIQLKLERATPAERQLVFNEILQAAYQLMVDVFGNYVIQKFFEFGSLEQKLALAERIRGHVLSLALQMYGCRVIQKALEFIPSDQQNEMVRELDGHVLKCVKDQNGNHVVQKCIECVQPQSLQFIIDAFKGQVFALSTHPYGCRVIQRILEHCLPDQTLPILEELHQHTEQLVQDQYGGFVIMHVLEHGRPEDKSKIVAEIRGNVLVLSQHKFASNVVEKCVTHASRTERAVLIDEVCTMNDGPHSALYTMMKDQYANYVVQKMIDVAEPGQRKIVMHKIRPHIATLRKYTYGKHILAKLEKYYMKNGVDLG
In a few lines:
as §1

Assay [5] deals with PUM1 PUF domain R3-VRE (Homo sapiens, UniProt Q14671 828-1176, C935V;Q939E). In a few lines: as §1
PUM1 PUF domain R3-VRE, sequence (Q14671 828-1176 C935V/Q939E): as the sequence (Q14671 828-1176 N971T/H972R/Q975A) above, with C108V, Q112E, T144N, R145H, A148Q counted along it
For assay [6], the target named is PUM1 PUF domain R5-GRL (Homo sapiens, UniProt Q14671 828-1176, C1007G;Q1011L). In a few lines: as §1
PUM1 PUF domain R5-GRL, sequence (Q14671 828-1176 C1007G/Q1011L): as the sequence (Q14671 828-1176 N971T/H972R/Q975A) above, with T144N, R145H, A148Q, C180G, Q184L counted along it
The target in assay [7] is PUM1 PUF domain R3-GCD (Homo sapiens, UniProt Q14671 828-1176, C935G;R936C;Q939D). In short, it runs like this: as §1
PUM1 PUF domain R3-GCD, sequence (Q14671 828-1176 C935G/R936C/Q939D): as the sequence (Q14671 828-1176 N971T/H972R/Q975A) above, with C108G, R109C, Q112D, T144N, R145H, A148Q counted along it
Assay [8] deals with PUM1 PUF domain R3-LWM (Homo sapiens, UniProt Q14671 828-1176, C935L;R936W;Q939M). In short, it runs like this: as §1
PUM1 PUF domain R3-LWM, sequence (Q14671 828-1176 C935L/R936W/Q939M): as the sequence (Q14671 828-1176 N971T/H972R/Q975A) above, with C108L, R109W, Q112M, T144N, R145H, A148Q counted along it
Assay [9] concerns the target PUM1 PUF domain R1-SFK (Homo sapiens, UniProt Q14671 828-1176, R864F;Q867K). In short, it runs like this:
as §1

The target in assay [10] is PUM1 PUF domain R1-RWV (Homo sapiens, UniProt Q14671 828-1176, S863R;R864W;Q867V). In short, it runs like this:
as §1

For assay [11], the target named is PUM1 PUF domain R1-KRV (Homo sapiens, UniProt Q14671 828-1176, S863K;Q867V). In a few lines:
as §1

Assay [12] concerns the target PUM1 PUF domain R3-LHY (Homo sapiens, UniProt Q14671 828-1176, C935L;R936H;Q939Y). In a few lines: as §1
Assay [13] concerns the target PUM1 PUF domain R3-RRE (Homo sapiens, UniProt Q14671 828-1176, C935R;Q939E). In short, it runs like this:
as §1

Assay [14] addresses PUM1 PUF domain R7-RQR (Homo sapiens, UniProt Q14671 828-1176, S1079R;N1080Q;E1083R). In short, it runs like this:
as §1

For assay [15], the target named is PUM1 PUF domain R7-TMG (Homo sapiens, UniProt Q14671 828-1176, S1079T;N1080M;E1083G). In short, it runs like this:
as §1

The target in assay [16] is PUM1 PUF domain R1-QLT (Homo sapiens, UniProt Q14671 828-1176, S863Q;R864L;Q867T). In a few lines: as §1
Assay [17] concerns the target PUM1 PUF domain R4-KSQ (Homo sapiens, UniProt Q14671 828-1176, N971K;H972S). In short, it runs like this:
as §1

Assay [18] concerns the target PUM1 PUF domain R4-LHR (Homo sapiens, UniProt Q14671 828-1176, N971L;Q975R). In short, it runs like this: as §1
In assay [19] the target is PUM1 PUF domain R4-PWA (Homo sapiens, UniProt Q14671 828-1176, N971P;H972W;Q975A). In short, it runs like this: as §1
PUM1 PUF domain R4-PWA, sequence (Q14671 828-1176 N971P/H972W/Q975A): as the sequence (Q14671 828-1176 N971T/H972R/Q975A) above, with T144P, R145W counted along it
Assay [20] addresses PUM1 PUF domain R5-NSI (Homo sapiens, UniProt Q14671 828-1176, C1007N;R1008S;Q1011I). In short, it runs like this:
as §1

This passage reports binding signal results from PMC8384837, “Expanding the binding specificity for RNA recognition by a PUF domain”.

PUM1 PUF domain R1-RWV, sequence (Q14671 828-1176 S863R/R864W/Q867V): as the sequence (Q14671 828-1176 N971T/H972R/Q975A) above, with S36R, R37W, Q40V, T144N, R145H, A148Q counted along it
PUM1 PUF domain R7-RQR, sequence (Q14671 828-1176 S1079R/N1080Q/E1083R): as the sequence (Q14671 828-1176 N971T/H972R/Q975A) above, with T144N, R145H, A148Q, S252R, N253Q, E256R counted along it
PUM1 PUF domain R1-KRV, sequence (Q14671 828-1176 S863K/Q867V): as the sequence (Q14671 828-1176 N971T/H972R/Q975A) above, with S36K, Q40V, T144N, R145H, A148Q counted along it
PUM1 PUF domain R4-LHR, sequence (Q14671 828-1176 N971L/Q975R): as the sequence (Q14671 828-1176 N971T/H972R/Q975A) above, with T144L, R145H, A148R counted along it
PUM1 PUF domain R7-TMG, sequence (Q14671 828-1176 S1079T/N1080M/E1083G): as the sequence (Q14671 828-1176 N971T/H972R/Q975A) above, with T144N, R145H, A148Q, S252T, N253M, E256G counted along it
PUM1 PUF domain R5-NSI, sequence (Q14671 828-1176 C1007N/R1008S/Q1011I): as the sequence (Q14671 828-1176 N971T/H972R/Q975A) above, with T144N, R145H, A148Q, C180N, R181S, Q184I counted along it

On to “GGCUAGAACUAGUGGAUCCCCCGGCGCCCGGCGGCUCGAGCCCGGGUAAGUGUACAUAGUCUGCAUGCCGCCGGGCGCCAUGCCUGCAGGUCGACUCUAGAAAACAUG”, for which the binding signal in assay [1] was 3.48 log2 enrichment (interaction score); in [2], 0.18 log2 enrichment (interaction score).

On to “GGCUAGAACUAGUGGAUCCCCCGGCGCCCGGCGGCUCGAGCCCGGGUAAGCGUAAAUAGUCUGCAUGCCGCCGGGCGCCAUGCCUGCAGGUCGACUCUAGAAAACAUG”, for which the binding signal in assay [3] was 2.69 log2 enrichment (interaction score).

As to “GGCUAGAACUAGUGGAUCCCCCGGCGCCCGGCGGCUCGAGCCCGGGUAAGUGUAAAUAGUCUGCAUGCCGCCGGGCGCCAUGCCUGCAGGUCGACUCUAGAAAACAUG”, the binding signal is 6 log2 enrichment (interaction score) in assay [1]; 3.52 log2 enrichment (interaction score) in assay [4]; 3.54 log2 enrichment (interaction score) in assay [3]; 3.18 log2 enrichment (interaction score) in [5]; 3.74 log2 enrichment (interaction score) in assay [6]; 3.73 log2 enrichment (interaction score) in [2].

In the case of “GGCUAGAACUAGUGGAUCCCCCGGCGCCCGGCGGCUCGAGCCCGGGUAAGUGUGAAUAGUCUGCAUGCCGCCGGGCGCCAUGCCUGCAGGUCGACUCUAGAAAACAUG”, the binding signal in assay [6] was 1.44 log2 enrichment (interaction score).

Regarding “GGCUAGAACUAGUGGAUCCCCCGGCGCCCGGCGGCUCGAGCCCGGGUAAGUGUAAGUAGUCUGCAUGCCGCCGGGCGCCAUGCCUGCAGGUCGACUCUAGAAAACAUG”, the binding signal in [7] is 3.94 log2 enrichment (interaction score); in assay [5], 4.15 log2 enrichment (interaction score); in assay [8] it was 5.54 log2 enrichment (interaction score).

Consider “GGCUAGAACUAGUGGAUCCCCCGGCGCCCGGCGGCUCGAGCCCGGGUAAGUGUAAAUCGUCUGCAUGCCGCCGGGCGCCAUGCCUGCAGGUCGACUCUAGAAAACAUG”, for which the binding signal was 6.11 log2 enrichment (interaction score) in assay [9], 3.55 log2 enrichment (interaction score) in [10] and 3.51 log2 enrichment (interaction score) in assay [11].

Consider “GGCUAGAACUAGUGGAUCCCCCGGCGCCCGGCGGCUCGAGCCCGGGUAAGUGUAAUUAGUCUGCAUGCCGCCGGGCGCCAUGCCUGCAGGUCGACUCUAGAAAACAUG”, for which the binding signal was 4.13 log2 enrichment (interaction score) in [12], 3.8 log2 enrichment (interaction score) in assay [13] and 4.35 log2 enrichment (interaction score) in assay [8].

Regarding “GGCUAGAACUAGUGGAUCCCCCGGCGCCCGGCGGCUCGAGCCCGGGUAAGUUUAAAUAGUCUGCAUGCCGCCGGGCGCCAUGCCUGCAGGUCGACUCUAGAAAACAUG”, the binding signal is 4.97 log2 enrichment (interaction score) in assay [14] and 2.65 log2 enrichment (interaction score) in assay [15].

Consider “GGCUAGAACUAGUGGAUCCCCCGGCGCCCGGCGGCUCGAGCCCGGGUAAGUCUAAAUAGUCUGCAUGCCGCCGGGCGCCAUGCCUGCAGGUCGACUCUAGAAAACAUG”, for which, in assay [14], the binding signal was 3.17 log2 enrichment (interaction score).

On to “GGCUAGAACUAGUGGAUCCCCCGGCGCCCGGCGGCUCGAGCCCGGGUAAGUGUAAAUUGUCUGCAUGCCGCCGGGCGCCAUGCCUGCAGGUCGACUCUAGAAAACAUG”, for which the binding signal in [16] was 2.41 log2 enrichment (interaction score); in assay [10] it was 2.59 log2 enrichment (interaction score); in assay [11], 6.82 log2 enrichment (interaction score).

As for “GGCUAGAACUAGUGGAUCCCCCGGCGCCCGGCGGCUCGAGCCCGGGUAAGUGUAUAUAGUCUGCAUGCCGCCGGGCGCCAUGCCUGCAGGUCGACUCUAGAAAACAUG”, the binding signal in [17] was 3.81 log2 enrichment (interaction score); in assay [18] it was 4.01 log2 enrichment (interaction score); in assay [19], 5.17 log2 enrichment (interaction score).

Consider “GGCUAGAACUAGUGGAUCCCCCGGCGCCCGGCGGCUCGAGCCCGGGUAAGUGUUAAUAGUCUGCAUGCCGCCGGGCGCCAUGCCUGCAGGUCGACUCUAGAAAACAUG”, for which the binding signal in assay [20] was 3.96 log2 enrichment (interaction score); in assay [6], 2.5 log2 enrichment (interaction score).
